The results in this text go back to PubChem BioAssay (NCI).

About 83,000 compounds went through this panel and 20% of them were active in at least one assay; those are over-represented in the sample as a whole.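 Cells were grown in 96-well plates and exposed to the test compound at a single concentration for 48 hours; results are reported as percent growth, with values below 10 considered active.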 Activity calls are given as the source filed them.

For the test, the system named is HL-60(TB) leukemia. Put plainly: NCI-60 one-dose screen, 48 h (100 = growth as untreated, 0 = no growth, -100 = all killed). To be noted: 10 µM unless noted.
For the molecule `COc1ccc(-n2cc(-c3cc(OC)c(OC)c(OC)c3)n(C(C)=O)c2=O)cc1`, the growth was 126% (inactive).

For `CCCCCCCCCCCCC[C@H](O)C[C@H](O)[C@H](C)N`, the growth was 54.8% [1.25 µM] (inactive).

With `c1ccc2sc(SSN3CC4CCC(CC4)C3)nc2c1`, the growth is 89.3% (inactive).

Turning to `Cc1ccc(C(=Nc2ccccc2)N=P(c2ccccc2)(c2ccccc2)c2ccccc2)cc1`, the growth was -4.41% (active).

In the case of `C=CCOc1ccc(/C=C2\SC(=S)N(CCc3ccc(O)cc3)C2=O)cc1`, the growth was 38.9% (inactive).

In the case of `Cn1ccnc1C(=O)/C=C/c1ccc(C(=O)Nc2c(F)c(F)c(F)c(F)c2F)cc1`, the growth is -22.4% (active).

For `O=C1C(Cl)=C(Nc2ccc3c(c2NC2=C(Cl)C(=O)c4ccccc4C2=O)C(=O)c2ccccc2C3=O)C(=O)c2ccccc21`, the growth was -8.26% (active).

`O=C(Oc1ccc2c(c1)sc1nc(-c3ccccc3)[nH]c(=O)c12)C(F)(F)F`: the growth was 2.56% (active).

Turning to `C=C(C)[C@@H]1CC[C@]2(C(=O)O)CC[C@]3(C)[C@H](CC[C@@H]4[C@@]5(C)C[C@@H](CC#Cc6ccccc6)C(=O)C(C)(C)[C@@H]5CC[C@]43C)[C@@H]12`, the growth was 3.03% (active).

Regarding `COc1ccc(Br)c(C=O)c1`, the growth is -16.3% (active).

For `CSc1ccc(-c2ccccc(=O)c2O)cc1`, the growth is -40.1% (active).

Regarding `COc1cccc(-c2nn(-c3ccccc3)cc2-c2ccnc(NCCCNC(=O)c3ccccc3)c2)c1`, the growth was 23.8% (inactive).

As to `COc1ccc(C2C=C(c3ccc(N)cc3)N=C3SC=CN32)cc1OC` (stereo not given), the growth was 105% (inactive).

As to `C=C(CNCCO)[C@@H]1CC[C@]2(CO)CC[C@]3(C)[C@H](CC[C@@H]4[C@@]5(C)CCC(NCCc6ccc(O)cc6)C(C)(C)[C@@H]5CC[C@]43C)[C@@H]12` (stereo not given in full), the growth is -52.2% (active).

As to `CCCCCCCCOC(=O)c1c(C)[nH]c(/C=C2\N=C(c3ccc[nH]3)C=C2OC)c1C`, the growth is 4.96% (active).

Take `O=C(O)CNC(=O)CN1C(=O)c2ccccc2C1=O`: the growth was 90.7% (inactive).

Consider `COc1cc2c3c(n([C@H]4CCOC4)c(=O)c2cc1OC)-c1cc2c(cc1C3=O)OCO2`, for which the growth is 25% (inactive).

As for `CCN(CC)CCN1c2nc3ccccc3cc2Sc2cc3ccccc3nc21`, the growth was -21.1% (active).

For the molecule `O=c1cn[nH]c2ccc(Br)cc12`, the growth is 85.5% (inactive).

With `Cc1ccc(Cc2ccc(C)cc2)cc1`, the growth is 95.9% (inactive).

Regarding `O=C(Nc1cccc(Cn2c(=O)[nH]c3ccc(Oc4ncccn4)cc3c2=O)c1)c1cccc(F)c1`, the growth is 89.9% (inactive).

In the case of `Nc1nc(N)c2c(n1)NC(c1ccc3c(c1)OCO3)CC(c1cccc(Nc3ccncc3)c1)=N2` (stereo not given), the growth was 57% (inactive).

Consider `CC(=O)OCc1cc(-c2nc3ccccc3[nH]c2=O)nn1-c1ccc(Cl)cc1`, for which the growth is 84.5% (inactive).

As for `O=C(CSc1nnc(-c2ccc(NC(=O)c3cccnc3)cc2)o1)Nc1cccc(Br)c1`, the growth is 96.1% (inactive).

Turning to `O=S(=O)(O)CCl`, the growth was 94.7% (inactive).

For `O=C(C=P(c1ccccc1)(c1ccccc1)c1ccccc1)CCl`, the growth was -39.8% (active).

For `c1ccc(Sc2ncnc3ccccc23)cc1`, the growth is 74.1% (inactive).

For the molecule `COc1cc(C(=O)N/N=C/c2ccc(N(C)C)cc2)cc(OC)c1OC`, the growth is -20% (active).

As for `COc1cc(/C=C/C(=O)N2CCN(C(=O)/C=C/c3ccccc3)CC2)cc(OC)c1OC`, the growth was 101% (inactive).

Take `N#Cc1ccc(O)c(C2=NCC(Cc3ccccc3)O2)c1` (stereo not given): the growth was 44% (inactive).

For the molecule `COc1ccc(NC(=O)CSc2oc(-c3ccccc3)nc2S(=O)(=O)c2ccc(Cl)cc2)c(OC)c1`, the growth was 49.4% (inactive).

On to `c1ccc(C2Cc3ccccc3C2=NC2CCCCC2)cc1` (stereo not given), for which the growth was 98.2% (inactive).

As for `O=c1[nH]c(NCc2nnnn2-c2ccc(Br)cc2)nc2sc3c(c12)CCCC3`, the growth was 103% (inactive).

`C[N+]1(CCc2ccccc2)CCC(CCC2CC[N+](C)(CCc3ccccc3)CC2)CC1` (stereo not given): the growth is 105% (inactive).

In the case of `c1ccc2c(Nc3cccc4ccccc34)cccc2c1`, the growth was 18.9% (inactive).

As for `O=C(O)c1cn(C2CC2)c2cc(N3CCN(C(=O)N4CCOCC4)CC3)c(F)cc2c1=O`, the growth is 90.3% (inactive).

Turning to `COc1cc(-c2cnc3nonc3n2)c(OC)c2c1OCO2`, the growth is 88.8% (inactive).

For the molecule `N=C(N)c1ccc(-c2ccc(-c3ccc(Cl)c(Cl)c3)s2)cc1`, the growth is -32% (active).

Consider `Fc1c[c-]c(-c2ccccn2)c(F)c1.[CH3-].[Pt+2].c1ccc(P(C[PH+](c2ccccc2)c2ccccc2)c2ccccc2)cc1`, for which the growth is -24.2% (active).

Regarding `Cc1ccc2[nH]c(=O)c3c(c2c1)OC(N)=C(C#N)C31C(=O)c2cccc3cccc1c23` (stereo not given), the growth is 98.6% (inactive).
